# The campaign covered roughly 5,500 compounds. About 2,000 (36%) were called active. Not shown: some 18% with an inconclusive outcome. Some of the results follow. Unmarked numbers belong to inactive results. Cut-off read from the data, not from the text of the source: active = normalized growth mostly below about 0.91 (no sharp cut-off); inconclusive = no clear call, values can overlap the other calls; inactive = mostly above about 0.92.
# Assay: chemical genetic growth profiling, strain panel (AID 1159580);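 note: tested at 20 µM; growth read once vehicle control cultures reached saturation at 30 °C; 1 = growth at the plate median or of vehicle wells; lower values mean less growth of the strain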
# Conditions: growth OD
compound,measurement,setting,value
CC(=O)Oc1ccc2c(c1)CCC1C2CC[C@@]2(C)C1CC[C@@H]2OC(C)=O (stereo not given in full),normalized growth,"S. cerevisiae deletion strains, locus YJR075W, strain HOC1, active compounds read low",0.957
same,normalized growth,"S. cerevisiae deletion strains, locus YKL009W, strain mrt4, active compounds read low",0.956
same,normalized growth,"S. cerevisiae deletion strains, locus YKL068W, active compounds read low",0.971
same,normalized growth,"S. cerevisiae deletion strains, locus YKL085W, strain MDH1 (second series), active compounds read low",0.959
same,normalized growth,"S. cerevisiae deletion strains, locus YKL085W, strain MDH1, active compounds read low",0.959
same,normalized growth,"S. cerevisiae deletion strains, locus YKL160W, strain elf1, active compounds read low",1
same,normalized growth,"S. cerevisiae deletion strains, locus YKL190W, strain CNB1, active compounds read low",0.961
same,normalized growth,"S. cerevisiae deletion strains, locus YKR001C, strain vps1, active compounds read low",0.98
same,normalized growth,"S. cerevisiae deletion strains, locus YKR026C, strain gcn3, active compounds read low",0.973
same,normalized growth,"S. cerevisiae deletion strains, locus YKR091W, strain srl3, active compounds read low",0.99
same,normalized growth,"S. cerevisiae deletion strains, locus YLL001W, strain dnm1, active compounds read low",0.96
same,normalized growth,"S. cerevisiae deletion strains, locus YLL026W, active compounds read low",0.991
same,normalized growth,"S. cerevisiae deletion strains, locus YLL041C, strain sdh2, active compounds read low",0.996
same,normalized growth,"S. cerevisiae deletion strains, locus YLR027C, strain aat2, active compounds read low",0.997
same,normalized growth,"S. cerevisiae deletion strains, locus YLR039C, strain RIC1, active compounds read low",0.838
same,normalized growth,"S. cerevisiae deletion strains, locus YLR058C, strain SHM2, active compounds read low",0.968
same,normalized growth,"S. cerevisiae deletion strains, locus YLR102C, strain apc9, active compounds read low",0.968
same,normalized growth,"S. cerevisiae deletion strains, locus YLR113W, strain HOG1, active compounds read low",0.911
same,normalized growth,"S. cerevisiae deletion strains, locus YLR221C, strain rsa3, active compounds read low",0.958
same,normalized growth,"S. cerevisiae deletion strains, locus YLR258W, strain gsy2, active compounds read low",0.991
same,normalized growth,"S. cerevisiae deletion strains, locus YLR262C, strain YPT6 (second series), active compounds read low",0.663 (active)
same,normalized growth,"S. cerevisiae deletion strains, locus YLR262C, strain YPT6, active compounds read low",0.729
same,normalized growth,"S. cerevisiae deletion strains, locus YLR268W, strain sec22, active compounds read low",0.986
same,normalized growth,"S. cerevisiae deletion strains, locus YLR320W, strain mms22, active compounds read low",0.908
same,normalized growth,"S. cerevisiae deletion strains, locus YLR330W, strain CHS5, active compounds read low",0.981
same,normalized growth,"S. cerevisiae deletion strains, locus YLR342W, strain FKS1 (second series), active compounds read low",1.03
same,normalized growth,"S. cerevisiae deletion strains, locus YLR342W, strain FKS1, active compounds read low",0.969
same,normalized growth,"S. cerevisiae deletion strains, locus YLR357W, strain rsc2, active compounds read low",1
same,normalized growth,"S. cerevisiae deletion strains, locus YLR370C, strain arc18, active compounds read low",0.977
same,normalized growth,"S. cerevisiae deletion strains, locus YLR371W, strain rom2, active compounds read low",0.981
same,normalized growth,"S. cerevisiae deletion strains, locus YLR384C, strain iki3, active compounds read low",0.985
same,normalized growth,"S. cerevisiae deletion strains, locus YLR418C, strain cdc73, active compounds read low",0.963
same,normalized growth,"S. cerevisiae deletion strains, locus YML016C, strain PPZ1, active compounds read low",0.974
same,normalized growth,"S. cerevisiae deletion strains, locus YML032C, strain rad52, active compounds read low",0.974
same,normalized growth,"S. cerevisiae deletion strains, locus YML120C, strain ndi1, active compounds read low",0.97
same,normalized growth,"S. cerevisiae deletion strains, locus YML124C, strain tub3, active compounds read low",0.965
same,normalized growth,"S. cerevisiae deletion strains, locus YMR058W, strain fet3, active compounds read low",1
same,normalized growth,"S. cerevisiae deletion strains, locus YMR078C, strain ctf18, active compounds read low",0.964
same,normalized growth,"S. cerevisiae deletion strains, locus YMR125W, strain sto1, active compounds read low",0.994
same,normalized growth,"S. cerevisiae deletion strains, locus YMR129W, active compounds read low",0.989
same,normalized growth,"S. cerevisiae deletion strains, locus YMR205C, strain PFK2, active compounds read low",0.947
same,normalized growth,"S. cerevisiae deletion strains, locus YMR223W, strain ubp8, active compounds read low",0.984
same,normalized growth,"S. cerevisiae deletion strains, locus YMR231W, strain pep5, active compounds read low",1.02
same,normalized growth,"S. cerevisiae deletion strains, locus YMR263W, strain SAP30, active compounds read low",0.967
same,normalized growth,"S. cerevisiae deletion strains, locus YMR307W, strain GAS1, active compounds read low",1.12
same,normalized growth,"S. cerevisiae deletion strains, locus YNL067W, strain RPL9B, active compounds read low",0.957
same,normalized growth,"S. cerevisiae deletion strains, locus YNL071W, strain lat1, active compounds read low",0.97
same,normalized growth,"S. cerevisiae deletion strains, locus YNL128W, strain TEP1, active compounds read low",0.986
same,normalized growth,"S. cerevisiae deletion strains, locus YNL183C, strain NPR1, active compounds read low",0.894
same,normalized growth,"S. cerevisiae deletion strains, locus YNL209W, strain ssb2, active compounds read low",1.02
same,normalized growth,"S. cerevisiae deletion strains, locus YNL233W, strain BNI4, active compounds read low",0.938
same,normalized growth,"S. cerevisiae deletion strains, locus YNL248C, strain rpa49, active compounds read low",0.986
same,normalized growth,"S. cerevisiae deletion strains, locus YNL250W, strain rad50, active compounds read low",0.972
same,normalized growth,"S. cerevisiae deletion strains, locus YNL271C, strain bni1, active compounds read low",0.996
same,normalized growth,"S. cerevisiae deletion strains, locus YNL298W, strain CLA4, active compounds read low",0.969
same,normalized growth,"S. cerevisiae deletion strains, locus YNL307C, strain MCK1, active compounds read low",0.958
same,normalized growth,"S. cerevisiae deletion strains, locus YNL322C, strain KRE1 (second series), active compounds read low",0.988
same,normalized growth,"S. cerevisiae deletion strains, locus YNR049C, strain mso1, active compounds read low",0.99
same,normalized growth,"S. cerevisiae deletion strains, locus YNR052C, strain pop2, active compounds read low",0.985
same,normalized growth,"S. cerevisiae deletion strains, locus YOL006C, strain TOP1, active compounds read low",0.796
same,normalized growth,"S. cerevisiae deletion strains, locus YOL012C, strain htz1",1.06
same,normalized growth,"S. cerevisiae deletion strains, locus YOL147C, strain pex11, active compounds read low",0.969
same,normalized growth,"S. cerevisiae deletion strains, locus YOR001W, strain rrp6, active compounds read low",0.972
same,normalized growth,"S. cerevisiae deletion strains, locus YOR061W, strain CKA2, active compounds read low",0.937
same,normalized growth,"S. cerevisiae deletion strains, locus YOR069W, strain VPS5, active compounds read low",0.987
same,normalized growth,"S. cerevisiae deletion strains, locus YOR070C, strain gyp1, active compounds read low",1.01
same,normalized growth,"S. cerevisiae deletion strains, locus YOR080W, strain dia2, active compounds read low",1.02
same,normalized growth,"S. cerevisiae deletion strains, locus YOR083W, strain WHI5, active compounds read low",0.936
same,normalized growth,"S. cerevisiae deletion strains, locus YOR106W, strain vam3, active compounds read low",1.03
same,normalized growth,"S. cerevisiae deletion strains, locus YOR136W, strain idh2, active compounds read low",0.982
same,normalized growth,"S. cerevisiae deletion strains, locus YOR144C, strain elg1, active compounds read low",0.968
same,normalized growth,"S. cerevisiae deletion strains, locus YOR184W, strain ser1, active compounds read low",0.906
same,normalized growth,"S. cerevisiae deletion strains, locus YOR231W, strain MKK1, active compounds read low",0.923
same,normalized growth,"S. cerevisiae deletion strains, locus YOR265W, strain rbl2, active compounds read low",0.992
same,normalized growth,"S. cerevisiae deletion strains, locus YOR270C, strain vph1, active compounds read low",0.968
same,normalized growth,"S. cerevisiae deletion strains, locus YOR290C, strain snf2, active compounds read low",0.968
same,normalized growth,"S. cerevisiae deletion strains, locus YOR316C, strain cot1, active compounds read low",0.965
same,normalized growth,"S. cerevisiae deletion strains, locus YPL051W, strain arl3, active compounds read low",1.01
same,normalized growth,"S. cerevisiae deletion strains, locus YPL055C, strain LGE1, active compounds read low",0.838
same,normalized growth,"S. cerevisiae deletion strains, locus YPL078C, strain atp4, active compounds read low",1.04
same,normalized growth,"S. cerevisiae deletion strains, locus YPL106C, strain sse1, active compounds read low",1.03
same,normalized growth,"S. cerevisiae deletion strains, locus YPL240C, strain hsp82, active compounds read low",1
same,normalized growth,"S. cerevisiae deletion strains, locus YPL241C, strain CIN2, active compounds read low",0.972
same,normalized growth,"S. cerevisiae deletion strains, locus YPL256C, strain CLN2, active compounds read low",0.924
same,normalized growth,"S. cerevisiae deletion strains, locus YPR119W, strain clb2, active compounds read low",0.955
same,normalized growth,"S. cerevisiae deletion strains, locus YPR141C, strain kar3, active compounds read low",0.97
same,normalized growth,"S. cerevisiae deletion strains, locus YPR163C, strain tif3, active compounds read low",0.979
same,normalized growth,"S. cerevisiae deletion strains, locus YPR167C, strain met16, active compounds read low",0.975
same,normalized growth,"S. cerevisiae deletion strains, strain wtn01, active compounds read low",0.972
same,normalized growth,"S. cerevisiae strains, strain wild type, active compounds read low",0.958

# Source: PubChem BioAssay AID1159580 (chemical genetic matrix, 2015)
